From PubChem
Only some compounds are listed: those with a hit (about 5.2% of all), similar ones and a draw of the others.
PfM18AAP inh-1 = PfM18AAP inhibitors, malaria aminopeptidase, primary screen, biochemical, QFRET, recombinant enzyme | M18 aspartyl aminopeptidase (Plasmodium falciparum 3D7) | 1.2% of 290,000 active | inhibition, % at 7.35 µM | H-Glu-NHMec fluorogenic cleavage | AID 1822, 2009;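 active means inhibition above the campaign mean inhibition over all tested compounds plus 3 SD, cut at about 28% in these data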;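 further: 0% = plate median of test compound wells and 100% = 2 mM ZnCl2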
ALR H2O2 inh = inhibitors of human ALR sulfhydryl oxidase, primary screen, biochemical, H2O2 detection, HRP-luminol luminescence, single point. FAD-linked sulfhydryl oxidase ALR (Homo sapiens), P55789. purified ALR, DTT oxidation. inhibition, % (concentration not given with the values). 3.8% of 290,000 active;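 active means mean replicate inhibition above about 79%, with every replicate also reaching it, limit read from the data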
Target sequence (P55789 whole entry, looked up): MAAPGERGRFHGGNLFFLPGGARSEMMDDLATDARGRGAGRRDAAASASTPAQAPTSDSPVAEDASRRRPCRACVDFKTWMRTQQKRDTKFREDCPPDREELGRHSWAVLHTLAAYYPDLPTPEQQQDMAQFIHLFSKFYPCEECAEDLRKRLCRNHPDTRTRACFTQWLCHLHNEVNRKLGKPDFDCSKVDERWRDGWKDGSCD
APOBEC3A inh = APOBEC3A ssDNA deaminase inhibitors, primary screen, selectivity assay for APOBEC3G inhibitor project, biochemical, FAM/TAMRA oligo cleavage fluorescence; DNA dC->dU-editing enzyme APOBEC-3A (Homo sapiens), P31941; recombinant A3A, FAM/TAMRA ssDNA deamination fluorescence; inhibition, % at 20 µM; 0.41% of 330,000 active; AID 493011, 2011;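 active means at least 40% inhibition at 20 µM here, with at most 30% in a related deaminase screen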;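 further: plate controls were A3A with DMSO for no effect and wells lacking A3A enzyme for full effect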
Target sequence (P31941 whole entry, looked up): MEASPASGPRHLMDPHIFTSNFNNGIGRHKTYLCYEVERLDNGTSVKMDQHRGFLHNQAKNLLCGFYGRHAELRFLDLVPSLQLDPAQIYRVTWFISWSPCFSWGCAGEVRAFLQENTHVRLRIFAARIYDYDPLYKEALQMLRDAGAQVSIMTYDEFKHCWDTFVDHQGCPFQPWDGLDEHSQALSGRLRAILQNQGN
NRP1-CendR mod = modulators of CendR peptide binding to NRP-1, primary screen, biochemical, fluorescence polarization, uHTS; FAM-RPARPAR peptide binding to NRP-1; inhibition, % at 25 µM; Neuropilin-1 (Homo sapiens), O14786; 0.85% of 360,000 active;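 active means inhibition or corrected inhibition above about 18%, plus a signal ratio from 0.5 to 1.5, limit read from the data, passing the limit was not always enough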
Yeast superoxide = reduction of superoxide in aged yeast, primary screen, HTS; S. cerevisiae aged cells, superoxide DHE fluorescence; stronger effect = lower value; 0.18% of 330,000 active; superoxide response (% of plate mean), % at 10 µM;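 active means superoxide response under a set limit, about three screen SD below normal, cut at about 65% in these data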;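 further: yeast aged for seven days with compound at 30 °C before DHE staining; 100% = average MFI of all compound-treated wells on the plate with controls excluded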
A3G deaminase = APOBEC3G DNA deaminase inhibitors, primary screen, biochemical, fluorescence, single-stranded DNA substrate, uHTS; AID 493012, 2011; 0.28% of 330,000 active; inhibition, % at 20 µM; recombinant A3G, ssDNA deamination FAM/TAMRA fluorescence;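 active means inhibition of at least 40% at 20 µM, with no more than 30% in the related APOBEC3A deaminase screen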;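 further: plate controls were DMSO wells with A3G for no effect and wells lacking A3G enzyme for full effect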
PfM18AAP inh-2 = PfM18AAP inhibitors, malaria aminopeptidase, confirmation, biochemical, QFRET, recombinant enzyme, triplicate; shares compounds with PfM18AAP inh-1; H-Glu-NHMec fluorogenic cleavage; inhibition, % at 7.35 µM; 28% of 2,400 active; AID 2170, 2009;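 active means mean inhibition over replicate wells above the hit cutoff set for the earlier primary screen, cut at about 29% in these data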;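 further: 0% = median of test compound wells and 100% = 2 mM ZnCl2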
CTSL1 counter = cathepsin L1 inhibitors, retest, confirmation, counter-screen for PFM18AAP inhibitor project, biochemical, QFRET, triplicate. 2,400 tested, under 10 active. shares compounds with PfM18AAP inh-1. AID 2178, 2009. inhibition, % at 5.96 µM. purified cathepsin L1, Z-Leu-Arg-MCA fluorescence;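 active means average inhibition across replicates above the hit cutoff set in the earlier primary screen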;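 further: 0% = median of test compound wells and 100% = Z-Phe-Ala-diazomethylketone 1 µM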
Starred values were filed as active, the others as inactive; ? = inconclusive; . = no result shown.

SMILES	PfM18AAP inh-1	ALR H2O2 inh	APOBEC3A inh	NRP1-CendR mod	Yeast superoxide	A3G deaminase	PfM18AAP inh-2	CTSL1 counter
COc1ccc(NC(=O)C2CCCN(S(=O)(=O)c3cccnc3)C2)c(OC)c1 (stereo not drawn)	4	.	0	0	104	-4	.	.
Cc1ccc(S(=O)(=O)Nc2nc(C)cc(NN)n2)cc1	40*	2	4	-2	85	-1	29*	-1
Cc1ccc(-c2cc(C(=O)O)c3ccccc3n2)s1	-3	23	2	-109	93	-3	.	.
Cc1ccc(S(=O)(=O)c2nc(-c3ccccc3F)oc2N2CC(C)OC(C)C2)cc1 (stereo not drawn)	-3	-6	5	-1	95	-4	.	.
Cc1nc2ccccc2c(=O)n1/N=C/c1c(O)ccc2ccccc12	3	-8	-2	2	101	-3	.	.
Cc1cccc(NC(=O)Nc2cc(C)on2)c1	-4	0	-6	0	198	-4	.	.
CCOC(=O)Cc1csc(NC(=O)NC2(C(F)(F)F)Oc3ccc(Cl)cc3O2)n1 (stereo not drawn)	97*	?	-3	5	102	-5	73*	-2
Nc1ccc(-n2cc(-c3ccccc3)[nH]c2=S)cc1	44*	91*	-2	9	95	11	11	-1
COC(=O)c1cc(O)c(O)c(O)c1	32*	96*	-1	11	124	25	-5	10
O=C(COC(=O)c1cc(=O)[nH]c2ccccc12)NCc1ccc(F)cc1	.	.	-2	1	125	-10	.	.
COc1cccc(/C=C2\SC(=O)N(CCC(=O)N3CCC(C(=O)O)CC3)C2=O)c1	35*	-4	-3	-10	100	-7	-38	3
O=C(O)c1ccc(/C=N/Nc2ncc(C(F)(F)F)cc2Cl)cc1	48*	.	-2	-3	97	-6	-25	7
O=c1[nH]nc(CNc2ccc(O)cc2)c2ccccc12	35*	100*	0	-4	100	6	-18	0
O=C1C=C(Nc2ccc(O)cc2)CC(c2ccco2)C1 (stereo not drawn)	42*	99*	-1	3	98	-4	-25	-1
O=C(NNC(=O)c1ccc2ccccc2c1O)NC1CCCCC1	49*	73	-4	2	106	-5	7	-1
Cc1occc1C(=O)n1nnc2ccccc21	-11	8	2	.	84	-8	.	.
Nc1nnc(CC(=O)N/N=C/c2cc([N+](=O)[O-])cc(Br)c2O)s1	37*	44	-2	-64	121	-8	1	3
O=C(Cn1nc(C(=O)O)c2ccccc2c1=O)Nc1ccc(F)cc1F	-12	-5	0	-6	90	-9	.	.
CC(=O)N1CN(C2CC(C)(C)NC(C)(C)C2)Cc2c1sc1c2CCCC1	-8	-12	-6	7	95	-7	.	.
Cc1c(NC(=S)N/N=C\c2ccccc2O)c(=O)n(-c2ccccc2)n1C	36*	39	-2	10	112	2	-2	3
COc1ccccc1NS(=O)(=O)c1cc(NC(=S)NCCN2CCOCC2)ccc1N1CCOCC1	38*	24	-1	-2	99	15	12	1
Cc1ccc(/C=N/n2c(-c3ccc(Cl)cc3)n[nH]c2=S)o1	32*	7	1	2	82	16	-24	3
COc1ccc2oc(=O)c(-c3nnc(NCc4ccco4)s3)cc2c1	40*	3	-3	-18	97	-7	-27	2
CN(C)c1ccc(C(=S)N2CCN(c3ccc([N+](=O)[O-])cc3)CC2)cc1	47*	-2	-2	-2	103	35	7	5
C[C@H](CO)N1C[C@H](C)[C@@H](CN(C)C(=O)Nc2ccc3c(c2)OCO3)Oc2ccc(NC(=O)NC3CCCCC3)cc2C1=O	.	-9	-2	4	78	-7	.	.
SMILES	PfM18AAP inh-1	ALR H2O2 inh	APOBEC3A inh	NRP1-CendR mod	Yeast superoxide	A3G deaminase	PfM18AAP inh-2	CTSL1 counter
CCOC(=O)N1CCN(S(=O)(=O)c2ccc(C(=O)NNc3nc4c(C)cc(C)cc4s3)cc2)CC1	39*	25	-5	4	94	-3	-31	4
CCC(=O)Nc1ccc(C(=O)CSc2nnc(-c3cccnc3)o2)cc1	-1	54	-2	-10	110	1	.	.
CCC(C)n1ncn(-c2ccc(N3CCN(c4ccc(O)cc4)CC3)cc2)c1=O (stereo not drawn)	34*	.	-7	1	112	5	-22	-5
O=C(Nc1ccc(N2CCN(c3ncccc3C(F)(F)F)CC2)nc1)c1cccs1	2	-2	-1	-6	90	-4	.	.
O=C(Nc1ccc(Cl)c(Cl)c1)Nn1cnnc1	76*	-6	-10	2	94	-6	71*	-1
CCOC(=O)c1c(-c2ccc(C)o2)csc1NC(=O)CSc1ncn[nH]1	61*	1	8	5	84	-4	26	2
O=C(C1=NNCC1c1ccc(Cl)cc1)C1CO1 (stereo not drawn)	2	.	.	4	.	.	.	.
O=C(NNC(=O)c1ccc2ccccc2c1O)Nc1ccc(F)cc1	34*	1	5	12	102	-4	-3	3
Cc1ccc(-c2nnn(CC(=O)N(CC(=O)NC3CCCC3)c3cnc4ccccc4c3)n2)o1	44*	-16	-5	-8	97	-2	-36	4
Cc1sc2c(c1C)C(=O)NC(c1cccc(O)c1)N2 (stereo not drawn)	49*	.	1	.	109	25	-8	2
O=C(O)C1Sc2[nH]c(=O)sc2C2c3ccc(O)cc3OC(=O)C12 (stereo not drawn)	38*	68	9	-55	104	13	5	-7
COC(=O)[C@@H](Cc1ccccc1)NS(=O)(=O)N[C@H](Cc1ccccc1)C(=O)OC	.	.	.	0	.	.	.	.
CCOc1ccccc1N(CC(=O)Nc1cccc(OC)c1)S(=O)(=O)c1ccccc1	4	-4	-5	7	100	-6	.	.
Cc1csc(SCC(=O)Nc2nc3ccccc3s2)n1	1	-5	-2	7	96	-9	.	.
Cc1cccc(C)c1NC(=S)NCCc1ccc(O)c(O)c1	73*	60	3	16	87	-11	50*	-7
COC(=O)C(NC(=O)c1ccccc1)=C1CCCCC1	-7	2	-1	0	96	-5	.	.
O=C(Nc1cccc(-c2cccc(Cl)c2)c1)C1CCN(Cc2nccs2)CC1	.	.	.	-4	.	.	.	.
